About 8,600 (12%) of roughly 69,000 compounds showed an effect of 50% or more. The full list was thinned out, with strong results kept by preference.
Each molecule was assayed on Plasmodium berghei (assay: Screen against P. berghei liver stage (PbLuc), transformed with Luciferase, at 10uM). Settings: tested at 10 uM.
Type: functional, HepG2
For `CC(=O)NC1CCCN(C(=O)Nc2cnc3c(cnn3C(C)C)c2)C1` (stereo not given), the INHIBITION was 4.31%. For `CC(C)N(CC(=O)Nc1cccc(C#N)c1)C1CC1`, the INHIBITION was 54.8%. With `O=C(NCCNC(=O)c1ccc(Cl)cc1)NCCn1cccc1` the INHIBITION was -11.9%. `Cc1cccc(N2CCCC2c2nc(C)ncc2CN(C)C)n1` (stereo not given) showed an INHIBITION of -3.94%. Work on `Cc1cc(=O)[nH]cc1C(=O)N1CCN(C)c2ccccc2C1` yielded an INHIBITION of 42.8%. `Cn1c(CO)nnc1SCc1c(F)cccc1Br` showed an INHIBITION of 15.5%. `COCCN1CCC2(CCC(=O)N2Cc2csc(C)n2)CC1` was tested, and the INHIBITION was -45.8%. `c1c(CN2CCOCC2)nc2n1CCN(CC1CC1)C2` was tested, and the INHIBITION was 23.6%. In the case of `CC1CCCN1Cc1cccc(C(=O)Nc2ccc3c(c2)CCC3=O)c1` (stereo not given), the INHIBITION is reported as 58.6%. `Cc1nc(-c2cccs2)ccc1C(=O)N1CCN(CC(C)O)CC1` (stereo not given) gave an INHIBITION of 55.4%. For `CN(C)C[C@H]1OC[C@@H]2CCN(C(=O)c3cccn3C)C[C@@H]21`, the INHIBITION was 4.2%. `CCOC1COC2(CCN(Cc3ccc(C)cc3)CC2)C1` (stereo not given) showed an INHIBITION of 17.4%. Molecule `Cc1cccc(C(=O)N2CCn3c(CN4CCN(C)CC4)cnc3C2)n1` has an INHIBITION of 68.4%. Work on `Cc1c[nH]c(C(=O)N2CCn3nc(C(=O)NC4CC4)cc3C2)n1` yielded an INHIBITION of 53.7%. `Nc1ncc(-c2ccc(Cl)cc2)c(C2CCCNC2)n1` (stereo not given) showed an INHIBITION of 31.6%. With `Cc1nc(-c2cc(Cl)cc3c2OC(CN)C3)c[nH]1` (stereo not given) the INHIBITION was 68.3%. `COc1cccc(CC(=O)N2CCC(O)(C(F)(F)F)C2)c1` (stereo not given) was tested, and the INHIBITION was 49.1%. Work on `CC(C)c1n[nH]c(C(=O)Nc2cc[nH]n2)c1Br` yielded an INHIBITION of 55.9%. For `Nc1ncnc2nc(C3CCN(C(=O)Cc4ccc(F)cc4)C3)ccc12` (stereo not given), the INHIBITION was -19.9%. `c1cnc(CC2CCN(c3cnccn3)CC2)cn1` showed an INHIBITION of 33.2%. For `Cc1nc(-c2cccs2)ccc1C(=O)N1CCN(CCO)CC1`, the INHIBITION was 27.6%. With `O=C(NC1CCN(c2nccs2)CC1)c1cccs1` the INHIBITION was 22.2%. `CCCc1cnc(C)nc1N1CCC(Cc2ccc(CO)cc2)C1` (stereo not given) was tested, and the INHIBITION was 75%. With `CCN(CC)C(=O)c1ccc(Cl)c(NC(=O)c2cc(C(C)C)on2)c1` the INHIBITION was 43%. Work on `Cc1nc(SCC(=O)Nc2ccc(C(N)=O)cc2)c(C#N)c(C)c1C` yielded an INHIBITION of 48.7%. `CC1CN(Cc2cccnc2)CCN1c1ccc2nncn2n1` (stereo not given) showed an INHIBITION of 16.9%. `CN(Cc1ccn[nH]1)Cc1c[nH]nc1-c1ccc(F)cc1` gave an INHIBITION of 77.2%. For `CCc1cnc(NCC(C)Oc2cccnc2)nc1` (stereo not given), the INHIBITION was -5.19%. `CCCN1C[C@H](NC(=O)c2cccs2)[C@@H](c2ccc(OC)cc2)C1` showed an INHIBITION of 31.6%. With `Cc1cc(C[C@@H]2COC[C@H]2NCc2ccccc2C(F)(F)F)on1` the INHIBITION was 50%. With `Cc1c(Cl)cccc1S(=O)(=O)N1C[C@H]2CC[C@@H](C1)N(C)C2=O` the INHIBITION was 0.546%. In the case of `CC(=O)NCCc1ccc(S(=O)(=O)Nc2ccc(C)cc2F)s1`, the INHIBITION is reported as -44.2%. Work on `Cc1cc(CN2C[C@@H]3COC[C@]3(CNC(=O)c3ccsc3)C2)no1` yielded an INHIBITION of -2.25%. With `CSCCc1nc(-c2ccc3c(c2)OCO3)n(C)n1` the INHIBITION was 25.9%. In the case of `Cn1cccc1C(CNC(=O)c1ccc(F)cc1F)N1CCCCCC1` (stereo not given), the INHIBITION is reported as 34.7%. In the case of `CSC1(CNC(=O)CCc2ccc(Cl)s2)CCOCC1`, the INHIBITION is reported as -19.1%. For `CN(C)CC(=O)N1CCC2(CCN(Cc3cccc(F)c3)CC2)C1`, the INHIBITION was 9.97%. In the case of `Cc1cc(C)n(CC2CN(CC(=O)Nc3cccnc3)CCO2)n1` (stereo not given), the INHIBITION is reported as -14.3%. With `O=c1c2c[nH]c(N3CCC(O)CC3)nc-2cn1Cc1cccc(F)c1` the INHIBITION was 11.8%. `Cc1cc(CN2CCCC2)cc(Oc2ccc3c(c2)CC(CN)O3)c1` (stereo not given) gave an INHIBITION of 4.68%. In the case of `NC(=O)C1CCCN(C(=O)c2cnc3c(cnn3C3CCCC3)c2)C1` (stereo not given), the INHIBITION is reported as 56.6%. In the case of `O=C(c1coc(COc2cccc(F)c2)n1)N1CC[C@H](O)[C@@H](O)C1`, the INHIBITION is reported as 6.8%. For `O=C(c1coc(COc2cccc3cnccc23)n1)N1CCCCCC1`, the INHIBITION was 84.1%. Work on `Cc1cc(C)n(-c2ccc(CNCc3cccc(C#N)c3)cn2)n1` yielded an INHIBITION of -12.63%. Molecule `CCOc1ncccc1NC(=O)NC1CCCN(c2ncccn2)C1` (stereo not given) has an INHIBITION of 30.8%. `Cc1nc(C)n(CC2CN(CCOc3cccc(F)c3)CCO2)n1` (stereo not given) showed an INHIBITION of -21.7%. `CN(C)c1ncc2c(n1)C1(CCN(CC3CC3)C1)COC2` (stereo not given) gave an INHIBITION of 46.8%. Molecule `O=C1[C@@H]2CC[C@@H](CN(C3CCOCC3)C2)N1Cc1cscn1` has an INHIBITION of 33%. Work on `COCC(NC1CCSCC1)c1ccnn1C` (stereo not given) yielded an INHIBITION of 47.6%. Work on `c1nc(CCC2CCCN2)cc(N2CCCCCC2)n1` (stereo not given) yielded an INHIBITION of 5.11%. `O=C(NCc1cc2n(n1)CCCN(Cc1ccc(CO)o1)C2)C1CCC1` showed an INHIBITION of 11.8%. Molecule `CS(=O)(=O)N1CC[C@]2(C[C@@H](Oc3ccccn3)CO2)C1` has an INHIBITION of 29%. `Cc1nn(C)c(C)c1-c1cnc(C2CCCN(S(C)(=O)=O)C2)cn1` (stereo not given) gave an INHIBITION of -6.92%. `Cc1ncc(COc2cccc3c2NC(=O)CO3)s1` gave an INHIBITION of 8.05%. `CCN1CCN(C(=O)c2[nH]c3ccccc3c2Cl)[C@H]2CS(=O)(=O)C[C@H]21` gave an INHIBITION of -9.87%. With `O=C(Nc1cnccn1)[C@@H]1C[C@H]2OCC[C@H]2N(Cc2ccsc2)C1` the INHIBITION was -38.9%. With `Cc1cc(C(F)(F)F)n2nc(C3CCCN3C3CCSCC3)cc2n1` (stereo not given) the INHIBITION was 5.535%. Molecule `COc1cccc(OCCN2CC[C@@](O)(C3CCOCC3)[C@H](C)C2)c1` has an INHIBITION of 49.3%. For `CC(NC(=O)NCc1ccc(Cl)cc1)c1ccccn1` (stereo not given), the INHIBITION was 13.5%. In the case of `Cn1cc(CN2CCC3(CCCN3Cc3cccnc3)CC2)cn1`, the INHIBITION is reported as 29%. `Cc1nccn1CCCN1CCC2(CCC(=O)N(CC3CC3)C2)CC1` gave an INHIBITION of 34.5%. In the case of `CC(C)c1cc(C2CCCN2C(=O)CN2C(=O)CCNC2=O)no1` (stereo not given), the INHIBITION is reported as 5.91%. `CC(C)c1nccn1C1CCCN(C(=O)c2ccc3nncn3c2)C1` (stereo not given) gave an INHIBITION of 36.1%. With `O=C(O)CC(CC(=O)NCc1ccsc1)c1cccs1` (stereo not given) the INHIBITION was -24%. Work on `CNC(=O)C1CN(Cc2cc(C)on2)CCN(C2CCOCC2)C1` (stereo not given) yielded an INHIBITION of -3.94%. `Cc1ccc(NC(=O)c2ccc(N3CCCCC3)nn2)c(Cl)c1` showed an INHIBITION of 11.3%. `c1ccc(OC2COC3(CCN(Cc4ccccn4)CC3)C2)cc1` (stereo not given) was tested, and the INHIBITION was 81.2%. In the case of `CC(C(=O)NCC(C)(C)c1ccc(Br)cc1)n1cncn1` (stereo not given), the INHIBITION is reported as 23.1%. With `Cc1n[nH]cc1C(=O)N1CCCC(c2cccc(-n3ccnc3)n2)C1` (stereo not given) the INHIBITION was -13.7%. In the case of `CNS(=O)(=O)c1ccc(C(=O)NCCNc2ncccn2)cc1`, the INHIBITION is reported as 33%. In the case of `O=S1(=O)NC(=CSCc2ccccc2)Nc2ccccc21`, the INHIBITION is reported as 38%. Work on `Cc1ccc2[nH]c(CNC(=O)C3CC4(CCNCC4)CN3C)nc2c1C` (stereo not given) yielded an INHIBITION of 66.3%. `CC(=O)c1c(C)nn(S(=O)(=O)c2ccc(F)cc2)c1C` was tested, and the INHIBITION was 53.8%. Molecule `Cc1nc(CO[C@@H]2CN(Cc3ccc(F)cc3)[C@@H]3COC[C@@H]32)cs1` has an INHIBITION of 23.6%. `Cc1cc(Cn2c(=O)c3c(C(F)(F)F)cc(C)nc3n2C)on1` was tested, and the INHIBITION was 4.81%. `NC1CCC(n2cc(C(=O)NC3COc4ccccc43)nn2)CC1` (stereo not given) showed an INHIBITION of -28%. In the case of `CCC(=O)Nc1cccc(OCC(=O)N[C@@H]2C[C@@H]3CC[C@H]2C3)c1`, the INHIBITION is reported as -23.4%. `COC(=O)c1cc2c(OC)c(OC)c(OC)cc2[nH]1` was tested, and the INHIBITION was 32.2%. `COCCCNC(=O)CN1CCC(c2ccccc2)C1` (stereo not given) showed an INHIBITION of -4.99%. In the case of `Cc1n[nH]cc1CNCC1(c2cccc(F)c2)CCOCC1`, the INHIBITION is reported as -11.9%. In the case of `Cc1cc(C)n(CC(=O)N2Cc3cnc(C(C)(C)C)nc3C2)n1`, the INHIBITION is reported as 51.3%. In the case of `CC1CN(CCOc2ccccc2C#N)CCN1Cc1nccn1C` (stereo not given), the INHIBITION is reported as 14.1%. `CCN1CCCN(C(=O)c2ccc(NC(=O)CC(C)C)c(C)c2)CC1` was tested, and the INHIBITION was 76.6%. For `CC(C)(C)OC(=O)N1CCC(C(=O)NCCNc2ncccn2)CC1`, the INHIBITION was -33.9%. `COc1ccc(C(=O)N2CCC(Oc3ccc(C)cc3)(C(=O)O)CC2)o1` was tested, and the INHIBITION was 14.3%. Work on `CN1C(=O)CO[C@H](c2ccc(NC(=O)c3cccc(F)c3)cc2)[C@H]1CO` yielded an INHIBITION of 38.1%. `CCNC(=O)c1sccc1N(C)S(=O)(=O)c1ccc(Cl)cc1` was tested, and the INHIBITION was 26.7%. With `Cc1nc(CCCNC(=O)Nc2cc(F)cc(F)c2)n[nH]1` the INHIBITION was 55.5%. Work on `CNC(=O)CN(C)c1nc(-c2ccc(C(N)=O)cc2)nc2c1CCNC2` yielded an INHIBITION of 10.3%. Molecule `c1cncc(CN2CCOC(c3ncn4c(C5CC5)cccc34)C2)c1` (stereo not given) has an INHIBITION of 14.2%. For `O=C1[C@@H]2CCN(Cc3ccncc3)C[C@@H]2OCCN1c1ccccc1`, the INHIBITION was 55.2%. For `CC(=O)N1CCCC2(C1)CN(c1nncs1)CCO2` (stereo not given), the INHIBITION was 34%. `CC1CC(=O)c2cc(C(=O)N3CCc4ccccc43)c(=O)[nH]c2C1` (stereo not given) showed an INHIBITION of 21.5%. With `O=C(c1ccco1)N1CCCC12CCN(c1ncccn1)CC2` the INHIBITION was -72.6%. For `CCn1cc(NC(=O)C2CCN(CC(=O)NCC(C)C)CC2)cn1`, the INHIBITION was 37.4%. `O=C(CN1CCOc2ccccc2C1)NCc1cc2n(n1)CCNC2` gave an INHIBITION of 21.7%. `CC(=O)N1CCC(c2nn(C)c3nccnc23)C1` (stereo not given) gave an INHIBITION of -2.11%. In the case of `COCC1Cn2nnc(-c3cnn(C)c3)c2CN1Cc1cccs1` (stereo not given), the INHIBITION is reported as 2.58%. `Cn1cnnc1C1CCCN(Cc2nc(Cc3ccccc3)no2)C1` (stereo not given) was tested, and the INHIBITION was 3.13%. For `Nc1nc(C(=O)NCC2CCC3(CCNCC3)CO2)cs1` (stereo not given), the INHIBITION was 55.6%. Molecule `O=C(Nc1ccccc1)c1cc2n(n1)CCCN(C(=O)c1ccc[nH]1)C2` has an INHIBITION of 28.5%. In the case of `O=C(CCC1CCCC1)N1C[C@@H]2CC[C@H]1CN(Cc1ccncc1)C2`, the INHIBITION is reported as 27.6%. With `CC(C)c1csc(C2CCCN(C(=O)Cn3ccccc3=O)C2)n1` (stereo not given) the INHIBITION was 9.25%. With `O=C(C1CCCN(c2nc3ccccc3cc2CO)C1)N1CCCC1` (stereo not given) the INHIBITION was 61.9%. For `Cn1ccc(C(=O)NCCOc2ccc(C(C)(C)C)cc2)cc1=O`, the INHIBITION was 20.3%.

From ChEMBL document CHEMBL4513216, “Probing the Open Global Health Chemical Diversity Library for Multistage-Active Starting Points for Next-Generation Antimalarials” (ACS Infect Dis, 2020)
